HepG2 tox: HepG2 cytotoxicity, counter-screen for TGF-b inhibitors; HepG2 CAGA-GFP viability, ATP luminescence, 18 h; Potency, µM (highest dose often 46.1 µM), without a hit: top-dose activity change, negative = cytotoxicity, hits mostly cytotoxic; AID 588856; hit rate 0.76% among 410,000; also: potency is read from the fitted curve at half-maximal effect
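HepG2 CAGA-GFP cells (1000/well, DMEM with 1% FBS) received compound, then TGF-beta at 500 pg/mL final, and were incubated 18 hours at 37 degrees C. Viability was read by CellTiter-Glo luminescence. Media-only wells were set as complete cell-killing and DMSO as no toxicity.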
DT40 TDP1 CPT: growth inhibition of DT40 Tdp1-/-;hTDP1 cells with camptothecin (screen for TDP1 inhibitors); chicken DT40 Tdp1-/-;hTDP1 cells + 20 nM CPT, ATP luminescence, 48 h; Potency, µM (titrated, usually from 46.2 µM), for inactives: at the top dose activity change, negative = growth inhibition, most hits filed as inhibitors; hit rate 12% among 420,000; AID 686979; also: potency is read from the fitted curve at half-maximal effect; % is scaled to controls: 0 for no effect and ±100 for the full control effect; nearly all actives have a fitted effect of over 55% in size
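Chicken DT40 Tdp1-/- cells complemented with human TDP1, 400 cells/well, exposed to compounds plus 20 nM camptothecin for at least 48 h at 37 C; viability read as ATP content by CellTiter-Glo luminescence.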
TGFb inhibitor: TGF-b pathway inhibition; HepG2 CAGA-GFP TGF-b/SMAD3 reporter, GFP fluorescence, 18 h; TGF-beta stimulated, 500 pg/mL final; Potency, µM (titrated, usually from 46.1 µM), without a hit: at the top dose activity, negative = inhibition, actives largely listed as inhibitors; hit rate 1.2% among 410,000; AID 588855; also: potency is read from the fitted curve at half-maximal effect; % is scaled to controls: 0 for no effect and ±100 for the full control effect; nearly all actives have a fitted effect of over 65% in size
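GFP signal (ex488/em500-530) from TGF-beta-stimulated HEPG2 CAGA-GFP cells, 500 pg/mL final, 18 h at 37 degrees C in DMEM plus 1% FBS, normalized to unstimulated and DMSO-stimulated controls.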
ASM inhibitor: blocks human secretory acid sphingomyelinase; placental ASM, HMU-PC fluorogenic substrate, 60 min; Potency, µM (highest dose often 57.5 µM), inactives show at the top dose activity change, negative = inhibition, hits mostly inhibitors; P17405; hit rate 0.006% among 340,000; also: potency is read from the fitted curve at half-maximal effect
Target sequence (P17405 47-631 limits assumed): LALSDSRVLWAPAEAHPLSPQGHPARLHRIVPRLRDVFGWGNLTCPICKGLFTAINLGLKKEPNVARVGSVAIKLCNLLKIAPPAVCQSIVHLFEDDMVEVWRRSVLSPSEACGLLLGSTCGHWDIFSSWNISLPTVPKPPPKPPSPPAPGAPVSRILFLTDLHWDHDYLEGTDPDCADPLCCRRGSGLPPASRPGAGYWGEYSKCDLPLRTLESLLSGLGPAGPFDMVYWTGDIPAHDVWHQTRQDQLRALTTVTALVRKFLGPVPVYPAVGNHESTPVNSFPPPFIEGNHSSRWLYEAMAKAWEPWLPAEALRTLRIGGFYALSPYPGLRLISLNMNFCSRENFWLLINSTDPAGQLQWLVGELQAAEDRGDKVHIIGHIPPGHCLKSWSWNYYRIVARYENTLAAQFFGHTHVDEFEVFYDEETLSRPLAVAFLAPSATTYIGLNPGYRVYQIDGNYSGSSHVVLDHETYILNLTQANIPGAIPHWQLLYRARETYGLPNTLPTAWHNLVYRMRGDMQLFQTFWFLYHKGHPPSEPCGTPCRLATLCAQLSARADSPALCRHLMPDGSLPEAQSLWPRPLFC
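Steps: dispense placental human ASM, pin compound, wait 10 min at room temperature, add HMU-PC0 substrate at 9 uM final, incubate 60 min at 37 °C, add stop solution raising pH to 10, read fluorescence.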
TDP1 cell noCPT: qHTS for Inhibitors of human tyrosyl-DNA phosphodiesterase 1 (TDP1): qHTS in cells in absence of CPT; DT40 Tdp1-/- hTDP1 cells, no CPT, ATP luminescence, 48 h; Potency, µM (highest dose often 46.2 µM), for inactives: at the top dose activity change, negative = growth inhibition, hits mostly inhibitors; hit rate 15% among 420,000; AID 686978, 2013; also: potency is read from the fitted curve at half-maximal effect; % is scaled to controls: 0 for no effect and ±100 for the full control effect; nearly all actives have a fitted effect of over 55% in size
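Stably hTDP1-transfected Tdp1-null chicken DT40 cells were treated with library compounds minus camptothecin and grown for at least 48 hr at 37 °C, after which cellular ATP was quantified by luminescence.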
IL1B secr inh: blocks inflammasome-driven IL-1 beta release | THP-1 LPS/ATP IL-1B secretion, AlphaLISA, 16 h; stronger effect = lower value | activity change, % at 57.5 µM | hit rate 4.7% among 360,000; in the data active = activity change below about -50%; inconclusive = mostly about -30% to -49%; also: % is scaled to controls: 0 for no effect and ±100 for the full control effect
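Secreted IL-1B measured by AlphaLISA bead assay after 16 h compound exposure of THP-1 cells; compounds (final up to 57.5 uM) added 1 h before LPS (250 ng/mL) and ATP (1.25 mM) stimulation; lower signal means less secretion.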
* marks the source's active call; other numbers are inactive results; u = inconclusive; x = no result given. Most compounds without a hit are left out; they make up all but 19% or so of the library. Unless noted, calls follow the shape of the dose curve; as a rule, active = well fitted curve in the direction sought with a large enough effect; inconclusive = small, poorly fitted or top-dose-only effect, or another doubt; inactive = no such curve, though single readings can be large; an effect the other way counts as inactive or inconclusive.

SMILES | HepG2 tox | DT40 TDP1 CPT | TGFb inhibitor | ASM inhibitor | TDP1 cell noCPT | IL1B secr inh
O=c1[nH]c(CN(CCc2ccccc2)S(=O)(=O)c2ccc(Cl)cc2)nc2ccccc12 | -2% | -4% | -22% | -8% | u | 14
CC(C)NC(=O)C1(C)CCN1C(=O)c1ccc2c(c1)OCO2 (stereo unspecified) | 4% | 3% | -6% | x | -13% | 16
CN(C)c1ccc(N=Cc2ccncc2)cc1 | -34% | 6.3µM* | -29% | x | 5.6µM* | x
CCOc1cc(/C=N/NC(=O)c2nn(C)cc2Br)ccc1OCc1ccccc1 | -1% | 15µM* | 1% | -16% | 10µM* | 28
COc1ccc(-c2cc(=O)oc3cc(OCC(=O)N4CCOCC4)ccc23)cc1 | -12% | 8% | 19% | 1% | -1% | -9
Cc1ccccc1NC(=S)N1CCN(Cc2ccc3c(c2)OCO3)CC1 | 6% | 2% | 0% | 5% | u | -2
O=C(NCc1cccnc1)C(=O)Nc1ccc2c(c1)OCO2 | -15% | -4% | 1% | -1% | -4% | 21
COc1ccc(-c2cc(=O)oc3cc(OCc4nn[nH]n4)ccc23)cc1 | -1% | 1% | 27% | 12% | -16% | 62
Cc1ccc(-c2cc(C(=O)Nc3nccs3)c3ccccc3n2)c(C)c1 | 1% | 13µM* | -5% | -30% | 13µM* | 3
COc1ccc(CCNC(=O)C2CC3Cn4c(nc5ccccc54)C3N2C)cc1 (stereo unspecified) | 4% | -20% | -11% | 2% | 0% | 14
CCOP(=O)(NC(c1ccccc1)c1nc2ccccc2[nH]c1=O)OCC (stereo unspecified) | -8% | 4% | 8% | 48% | -17% | -7
CN1CCN(NC(=O)Nc2cc(Cl)cc(Cl)c2)CC1 | -20% | u | -22% | 5% | u | u
O=C(NC1CCCCC1)C(c1cccc2ccccc12)n1c(=O)c(-c2cc3ccccc3[nH]2)nc2ccccc21 (stereo unspecified) | x | u | x | x | 13µM* | 77
Cc1cc(C(=O)CSc2nc(N)cc(=O)[nH]2)c(C)n1CC1CCCO1 (stereo unspecified) | -11% | 16µM* | -20% | 5% | 18µM* | 15
CC(C)C(N)c1csc(Nc2nncc3ccccc23)n1 (stereo unspecified) | -25% | u | u | x | 16µM* | 0
CN(C)CC(CCC(CN(C)C)C(O)(c1ccccc1)c1ccccc1)C(O)(c1ccccc1)c1ccccc1 (stereo unspecified) | -19% | 23µM* | -2% | 2% | 18µM* | -85*
Cc1noc(C)c1COc1ccc(CC(=O)NCCc2ccccn2)cc1 | -3% | -8% | 6% | 2% | u | 16
COc1ccccc1N1CCN(C(=O)c2c(C)cc(=O)oc2C)CC1 | 8% | 2% | -3% | 3% | 4% | 0
COc1cc(/C=C/c2nc3ccccc3s2)cc(OC)c1O | -15% | -1% | 2% | 99% | -18% | -11
CSc1nnc2c3ccccc3c3ccccc3c2n1 | 2% | 15µM* | 14% | -10% | 18µM* | 30
CC(=O)/C(C#N)=C1\NC(=O)C(Cc2cc(Cl)ccc2Cl)S1 (stereo unspecified) | -51% | u | -26% | 8% | 3.3µM* | 0
COc1cccc2c1cc1c(=O)n(CC(=O)NCCCN3CCN(C)CC3)nc(C)n12 | -13% | 25% | 10% | -2% | 4% | 56
CCOC(=O)c1c(Oc2ccc(OC)cc2)nnc(-c2ccccc2)c1-c1ccccc1 | -31% | 16µM* | -19% | x | u | x
O=C(Nc1ccccc1C(=O)Nc1ccccc1C(=O)NCc1ccco1)c1ccco1 | -20% | 16µM* | -15% | 1% | u | -2
COc1ccccc1C(CNC(=O)C1CC(=O)N(Cc2ccccc2)C1)N1CCCC1 (stereo unspecified) | -9% | -2% | -9% | 3% | 4.6µM* | -8
SMILES | HepG2 tox | DT40 TDP1 CPT | TGFb inhibitor | ASM inhibitor | TDP1 cell noCPT | IL1B secr inh
Cc1c(C)c2c(OCC(=O)N[C@@H](Cc3ccccc3)C(=O)O)cc3c(c2oc1=O)CCC(C)(C)O3 | 4% | -4% | 20% | 109% | -7% | -11
CC(CN1CCOCC1)OC(=O)c1ccc(Br)cc1 (stereo unspecified) | -60% | 0.92µM* | u | -2% | 0.65µM* | 31
N#Cc1ccc[n+](CC(=O)c2ccc(NC(=O)c3ccccc3)cc2)c1 | 3% | 10µM* | -2% | -1% | -22% | 15
O=C1NC[C@@H](c2ccccc2)OC(=O)[C@@H](Cc2ccc(F)cc2)CC/C=C/C[C@H]1CC(=O)N(CCO)Cc1ccccc1 | x | 13µM* | u | -4% | 18µM* | u
O=C1CC(N2CCN(Cc3ccccc3)CC2)C(=O)N1 (stereo unspecified) | -3% | -2% | -4% | 0% | 4% | 6
O=C(c1cnc(N2CCOCC2)c2ccccc12)N1CCN(c2ccc(F)cc2)CC1 | -4% | 15µM* | -21% | x | u | x
CCn1c(O)c(N=NC(=O)CNc2cccc(C)c2)c2ccccc21 | -2% | 12% | -18% | -11% | u | 46
N=c1sccn1CC(=O)Nc1cccc(S(N)(=O)=O)c1 | -2% | 8% | 1% | 0% | 11% | -24
Cc1cc(NS(=O)(=O)c2ccc(NC(=O)COc3ccc(C#N)cc3)cc2)nc(C)n1 | 9% | -2% | -4% | 2% | -1% | 22
CC(CN1CCN(C)CC1)OC(=O)c1cccc(Cl)c1 (stereo unspecified) | 24% | 1% | 9% | 3% | 7% | 16
CC1CCN(C(=O)c2cc(-c3ccccc3O)on2)CC1 | -31% | -27% | -3% | -2% | -20% | -8
Cc1cccc(CS(=O)(=O)Cc2ccc(C(=O)NCc3ccc(Cl)cc3)o2)c1 | -5% | 16µM* | -10% | x | 23µM* | x
CN(C)C(CNc1ncnc2sc3c(c12)CCCC3)c1ccco1 (stereo unspecified) | -1% | u | u | 8% | 23µM* | -11
COc1ccc(NC2=C(NC(C)=O)C(=O)c3ccccc3C2=O)cc1 | -24% | 13µM* | -35% | 7% | 18µM* | -5
O=S1(=O)N[C@@H](Cc2ccccc2)COc2cc(N3CCN(Cc4ccccc4F)CC3)ccc21 | x | -30% | x | x | 21µM* | -13
O=C(NC1CCCCC1)c1n[nH]c2c1CCCCC2 | -49% | u | 16% | 4% | u | -16
COc1ccc(Nc2nc(N)c([N+](=O)[O-])c(NCc3ccccc3)n2)cc1 | -23% | u | -16% | -25% | 16µM* | 36

Assay outcomes from PubChem.
